Compound activity as filed in PubChem BioAssay.
Only some compounds are listed: those with a hit (about 4.6% of all), similar ones and a draw of the others.
TIM10 inh – inhibits growth of TIM10 yeast strain. S. cerevisiae TIM10 strain growth, BacTiter-Glo luminescence, 24 h. 330,000 compounds, 1.4% hits. inhibition, % at 10 µM. AID 463195;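 active means inhibition of 40% or more at the single tested concentration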;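 further: wild-type TIM10 isogenic control strain grown at permissive 25 °C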
V-ATPase pH – yeast V-ATPase proton transport regulation by pHLuorin. S. cerevisiae, pHLuorin cytosolic pH fluorescence. response, % at 10 µM. 350,000 compounds, 0.37% hits. AID 504577; in the data active means response mostly above about 7.3%, no sharp cut-off; inactive means mostly below about 5.4%; further: actives read high
tim23-1 inh – inhibits growth of tim23-1 mutant yeast | S. cerevisiae tim23-1 growth, BacTiter-Glo luminescence, 24 h | inhibition, % at 20 µM | 330,000 compounds, 1.3% hits;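 active means growth inhibition of the mutant yeast at or above 50%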;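 further: temperature-sensitive mutant grown at 25 °C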
SKKanGAS inh – SKKanGAS growth inhibition; S. pyogenes SKKanGAS, kanamycin growth, BacTiter-Glo, 6 h; inhibition, % at 7.5 µM; 300,000 compounds, 1.3% hits; AID 1662;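 active means mean replicate score, as percent of positive control median, at least 50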;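 further: strain carries kanamycin resistance gene driven by streptokinase promoter and grows in 40 µg/ml kanamycin; loss of luminescence reflects streptokinase promoter inhibition or plain growth inhibition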
tim10-1 inh – growth inhibitors of tim10-1 mutant yeast; S. cerevisiae tim10-1 ts strain growth, BacTiter-Glo, 24 h; inhibition, % at 20 µM; 330,000 compounds, 2.2% hits; AID 463190;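 active means inhibition of at least 40%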;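 further: mutant grown at 25 °C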
PfHsp90 set2 – growth inhibition of yeast expressing Plasmodium Hsp90. S. cerevisiae expressing PfHsp90, BacTiter-Glo ATP, 48 h; yeast lacking PDR1 and PDR3 efflux regulators. inhibition, % at 9.4 µM. 310,000 compounds, 0.32% hits. AID 504621;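 active means every replicate shows inhibition above about 80%, whatever the replicate mean, limit read from the data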
tim10-1 conf – tim10-1 yeast growth inhibition, confirmed. shares compounds with tim10-1 inh. S. cerevisiae tim10-1 ts strain growth, BacTiter-Glo, 24 h. inhibition, % at 20 µM. 7,400 compounds, 56% hits. AID 463213;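 active means inhibition of yeast growth at or above a set limit in either of two repeat tests at 20 µM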;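 further: tim10-1 mutant grown at permissive 25 °C to find synthetic lethal compounds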
A number is an active result; . = inactive; / = no result shown.

SMILES | TIM10 inh | V-ATPase pH | tim23-1 inh | SKKanGAS inh | tim10-1 inh | PfHsp90 set2 | tim10-1 conf
C=CCn1c(O)c(C2=c3ccccc3=NC2=O)sc1=Nc1ccc(O)cc1 | . | . | . | . | 63 | . | .
CCCCCc1nnc(NC(=O)NS(=O)(=O)c2ccc(C)cc2)s1 | . | . | . | . | . | . | /
Cc1ccc(-n2nc3c(=O)n(CC(=O)NC4CCCCCC4)nc(C)c3c2C)cc1 | . | . | . | . | . | . | /
Cc1ccnc(NC(=O)COC(=O)C2COc3ccccc3O2)n1 (stereo not drawn) | . | . | . | / | 64 | / | .
Cc1cc(-c2ccc(C)c(S(=O)(=O)NCc3cccc(Br)c3)c2)on1 | . | . | . | . | 41 | . | .
COc1cccc(S(=O)(=O)N(C)C[C@@H]2OCc3cn(nn3)CCCC(=O)N([C@@H](C)CO)C[C@H]2C)c1 | / | . | / | / | / | / | /
CCCCc1ccc(N2C(=NC(=O)C3CCCO3)SC3CS(=O)(=O)CC32)cc1 (stereo not drawn) | . | . | . | . | . | . | /
CSC1=NC(C)(C)C=C(/C=C/c2c(Cl)cccc2Cl)N1 | . | . | . | . | 44 | . | .
CCCCc1ccc(NC(=O)C(=O)NCCN2CCN(C(=O)c3ccc([N+](=O)[O-])cc3)CC2)cc1 | . | . | . | . | . | . | /
Cc1ccc(OCC(=O)N/N=C\c2cn(C)c3ccccc23)c([N+](=O)[O-])c1 | . | . | . | . | 41 | . | .
Cc1csc(CN(C)C(=O)CC2C(=O)NCCN2Cc2ccc(Cl)c(F)c2)n1 (stereo not drawn) | . | . | . | . | . | . | /
N#CC(C#N)=CC1=C2OC(c3ccccc3)=CC(c3ccccc3)=C2CCC1 | . | . | . | . | 48 | . | .
Oc1ccc(Br)cc1-c1ccn[nH]1 | . | . | . | . | . | . | /
COc1ccc(N2C(=O)c3ccc(C(=O)Nc4ccc(NC(C)=O)cc4)cc3C2=O)cc1 | . | . | . | . | . | . | /
O=C(OCc1nnc(-c2ccccc2)o1)c1ccco1 | . | . | . | . | 41 | . | .
COc1ccccc1-c1nnc(NC(=O)C2=COCCO2)o1 | . | . | . | . | . | . | /
COc1ccc(C)c2sc(N(CCN(C)C)C(=O)c3ccc4ccccc4c3)nc12 | . | . | . | . | 44 | . | .
CCN(CC1COc2ccccc2O1)C(=S)Nc1ccccc1 (stereo not drawn) | . | . | . | . | 44 | . | 15
CC(C)(C)c1ccc(C(=O)Nc2cccc([N+](=O)[O-])c2)cc1 | / | . | / | . | / | . | /
Cc1ccc(S(=O)(=O)CCC(=O)Nc2sccc2C(N)=O)cc1 | . | . | . | / | . | . | /
CCOc1ccccc1-c1nn2c(Cc3ccccc3)nnc2s1 | . | . | . | . | 41 | / | .
CO[C@@]1(NC(=O)C2SC(=C(C(N)=O)C(=O)O)S2)C(=O)N2C(C(=O)O)=C(CSc3nnnn3C)CS[C@@H]21 (stereo partly drawn) | . | . | . | / | . | . | /
COC(=O)c1cccc(NC(=O)CN2CCc3ccccc3C2)c1 | . | . | . | . | . | . | /
Cc1ccc(S(=O)(=O)c2nc(S(C)(=O)=O)sc2N2CCC(C)CC2)cc1 | . | . | . | . | 46.3 | . | .
COC(=O)c1ccc(N2C(=O)CC(N(C)CCc3ccc(OC)c(OC)c3)C2=O)cc1 (stereo not drawn) | . | . | . | . | 41 | . | 44
SMILES | TIM10 inh | V-ATPase pH | tim23-1 inh | SKKanGAS inh | tim10-1 inh | PfHsp90 set2 | tim10-1 conf
Cc1ccc(OCCNC(=O)c2ccccc2F)cc1 | . | . | . | . | . | . | /
Cc1cc(C)cc(N=Cc2[nH]c3ccc(Br)c(Cl)c3c2O)c1 | / | . | / | . | / | . | /
Clc1ccc2c(c1)-c1nnc(Br)n1-c1ccccc1S2 | . | . | . | . | 48 | . | .
O=C(c1ccc(Sc2cccc(Cl)c2)c([N+](=O)[O-])c1)N1CCN(c2ccccn2)CC1 | . | . | . | . | 41 | / | .
Cc1cccc(C)c1OC(=O)CCN1C(=O)C2C3C=CC(C4CC34)C2C1=O (stereo not drawn) | . | . | . | . | 40.8 | . | .
O=C(NC(=S)NNC(=O)c1ccccc1[N+](=O)[O-])c1ccc(Br)cc1 | . | . | . | 63 | 41 | . | 44
O=C(c1cc2ccccc2oc1=O)N(Cc1ccco1)Cc1cccs1 | . | . | . | . | . | / | /
CC(=O)c1ccccc1OCC(O)CN1CCN(CCN2C(=O)c3cccc4cccc(c34)C2=O)CC1 (stereo not drawn) | . | . | . | . | . | . | /
O=C1N=C(N2CCCCC2)S/C1=C\c1ccncc1 | . | . | . | . | . | . | /
CC(=O)N1CCN(c2nc(CC(C)C)c3c(c2C#N)CCC3)CC1 | . | . | . | . | 49.5 | . | .
CCC(=O)Nc1ccc(C(=O)OCc2ccccc2)cc1 | . | . | . | . | 41 | / | 36
CC1=C/C(=C(/c2cc(C)c(O)c(Br)c2)c2ccccc2S(=O)(=O)O)C=C(Br)C1=O | . | . | . | . | 54 | . | 44
Cc1cc(C)nc(N2N=C(CSc3ccc(Cl)cc3)CC2=O)n1 | . | . | . | . | 45 | . | .
CCN(CC)c1cc(CS(=O)c2ccccc2)nc(-c2ccccc2)n1 (stereo not drawn) | . | . | . | . | . | / | /
Cc1ccc(-c2cccc(C3CC=CC4C3C(=O)N(Cc3ccccc3)C4c3ccc4ccccc4c3)c2)cc1 (stereo not drawn) | . | . | . | . | . | . | /
CC(C)Sc1oc(-c2ccco2)nc1S(=O)(=O)c1ccccc1 | . | . | . | . | 41 | . | .
COC(=O)c1c(NC(=O)CSc2ccccc2N)sc(C)c1C | . | . | . | . | 46 | . | 36
Cc1cccc(CCN(C(=O)c2csnn2)C(C(=O)NC2CCCC2)c2ccco2)c1 (stereo not drawn) | . | . | . | . | . | . | /
O=C1c2ccccc2S(=O)(=O)c2cc(C(=O)N(c3ccccn3)c3ccccn3)ccc21 | . | . | . | . | 41 | . | .
CCCOC(=O)c1ccc(NC(=O)c2c(Cl)ccc(Cl)c2OC)cc1 | . | . | . | . | 48 | . | 32
